Bioassay records (PubChem BioAssay)
YopH PTP inh = YopH (Yersinia) phosphatase inhibition; fluorescence Ex485/Em525; AID 898; hit rate 0.16% among 140,000; inhibition, % (concentration not given with the values); in the data active = inhibition above about 50%
Mtb RmlCD inh = inhibitors of Mycobacterium tuberculosis RmlC and RmlD coupled enzymes | hit rate 0.03% among 160,000 | AID 1533 | inhibition, % at 3.6 µM | RmlC+RmlD coupled enzyme assay, percent inhibition; primary screen in compound mixtures; in the data active = inhibition mostly above about 34%, no sharp cut-off; inconclusive = no clear call, values can overlap the other calls; inactive = mostly below about 22%
Target sequence (P9WH09 whole entry, looked up): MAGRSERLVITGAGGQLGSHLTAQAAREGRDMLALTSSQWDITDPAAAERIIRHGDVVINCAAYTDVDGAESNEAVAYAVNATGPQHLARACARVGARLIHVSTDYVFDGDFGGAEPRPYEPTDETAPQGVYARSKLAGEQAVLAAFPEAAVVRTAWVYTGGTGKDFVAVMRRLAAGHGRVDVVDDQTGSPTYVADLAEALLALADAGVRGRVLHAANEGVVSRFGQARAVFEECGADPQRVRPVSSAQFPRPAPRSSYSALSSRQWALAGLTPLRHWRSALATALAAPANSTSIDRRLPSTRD
Target sequence (P9WH11 whole entry, looked up): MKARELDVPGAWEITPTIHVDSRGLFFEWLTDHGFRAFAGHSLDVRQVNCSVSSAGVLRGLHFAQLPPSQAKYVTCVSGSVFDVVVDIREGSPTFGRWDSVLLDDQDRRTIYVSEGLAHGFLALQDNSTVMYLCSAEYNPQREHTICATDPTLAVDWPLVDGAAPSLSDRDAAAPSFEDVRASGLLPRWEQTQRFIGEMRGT
A number is an active result; . = inactive; ? = inconclusive; / = no result shown. This is one part of a sample in which hits are shown more often than they occur.

SMILES | YopH PTP inh | Mtb RmlCD inh
N#Cc1nc(-c2ccc(OCc3ccccc3)cc2)oc1N1CCC(C(N)=O)CC1 | . | .
CCc1ccc(S(=O)(=O)/N=C2\C=CC(=O)c3ccccc32)cc1 | / | .
CC(C)/C=N/Nc1nc(-c2ccc(Br)cc2)cs1 | . | /
CC(=O)[C@@H]1[C@@H]2C(=O)N(C3CCCCC3)C(=O)[C@@H]2C2c3ccccc3C=CN21 (stereo partly drawn) | . | .
S=c1[nH]nc(-c2ccccc2)n1/N=C/C=C/c1ccco1 | 51 | .
Nc1ccc(Nc2ccccc2N)cc1 | 51 | .
CCC(C)NC(=S)NNC(=O)c1ccc(C(C)(C)C)cc1 (stereo not drawn) | . | .
COc1ccc(OC)c(-c2c3cc(O)c(=O)cc-3oc3cc(O)c(O)cc23)c1 | 55 | .
COc1ccc(N2CSC3=C(C#N)C(c4cc(OC)ccc4OC)CC(=O)N3C2)c(OC)c1 (stereo not drawn) | 69 | .
CN(C1=C(NC(=O)c2ccccc2)C(=O)c2ccccc2C1=O)C1CCS(=O)(=O)C1 (stereo not drawn) | 65 | /
CCS(=O)(=O)c1nc(S(=O)(=O)c2ccc(Cl)cc2)c(NCCOC)s1 | / | .
Cc1cc(C)nc(NC(=O)c2cc([N+](=O)[O-])cc([N+](=O)[O-])c2)n1 | . | .
NC(=O)c1ccc(N=Cc2ccc([N+](=O)[O-])s2)cc1 | 92 | /
CC(=O)N(C)C1=C(O)c2ccccc2C(=O)C1=O | . | /
COc1ccc(NC(=O)N2CCCC(C(=O)NC(C)C)C2)cc1 (stereo not drawn) | . | /
CCc1ccc(C2CC(=O)N3CN(c4ccccc4)CSC3=C2C#N)cc1 (stereo not drawn) | . | .
O=[N+]([O-])c1ccc(C=Nc2ccc(Cl)c([N+](=O)[O-])c2)s1 | / | .
CCc1ccc(OCC(=O)N(C)C2CCS(=O)(=O)C2)cc1 (stereo not drawn) | . | /
N#C/C(=C\c1ccccc1)c1nc2ncccc2[nH]1 | . | /
Cc1oc2c(c1C(=O)O)C(=O)c1ccccc1C2=O | / | .
CCOc1ccccc1C1C(C#N)=C(N)Nc2onc(-c3ccccc3)c21 (stereo not drawn) | 65 | /
CCCCn1c(N)c(NCCC(C)C)c(=O)[nH]c1=O | 52 | .
COC(=O)Cc1cnc(NC(=O)C2C3CCC(C3)C2C(=O)O)s1 (stereo not drawn) | 51 | .
COc1ccc(C2CC(=O)N3CN(c4ccc(C)c(Cl)c4)CSC3=C2C#N)cc1OC (stereo not drawn) | . | .
COC1=C(Nc2ccc(OC)cc2)C(=O)c2ccccc2C1=O | . | .
SMILES | YopH PTP inh | Mtb RmlCD inh
CCOc1ccccc1N1CSC2=C(C#N)C(c3c(OC)ccc4ccccc34)CC(=O)N2C1 (stereo not drawn) | 90 | /
COc1cccc(N=Nc2c(N)[nH]n3c(=O)c4c(nc23)CCCC4)c1 | / | .
CC1Oc2ccccc2C=C1/C=N/Nc1ccc(C(=O)O)cc1 (stereo not drawn) | / | .
COc1ccc(CCN(C)C(=O)C2CCN(Cc3ccc(C)cc3)CC2)cc1OC | / | .
Cc1ccc2c(C)[nH]c(=O)cc2c1 | 90 | /
O=C(NC(Cc1c[nH]c2ccccc12)c1nnc2n1CCCCC2)c1ccccc1 (stereo not drawn) | . | .
O=C(COC(=O)/C=C/c1ccc([N+](=O)[O-])cc1)NCc1ccccc1 | . | .
O=C(CSc1ncn[nH]1)c1ccc2c(c1)OCCO2 | . | .
O=C(C1=C(c2ccccc2)C(=O)c2ccccc2C1=O)c1ccccc1 | . | .
CC1=NN(S(=O)(=O)c2ccc(Cl)cc2Cl)C(=O)c2ccccc2O1 | / | .
CC(=O)N(C1=C(N2CCOCC2)C(=O)c2ccccc2C1=O)c1ccc(C(=O)O)cc1 | / | .
COc1ccc2nc3ccccc3nc2c1 | / | .
COC1=C(OC)C(=O)C(CCCCCCCCCCO)=C(C)C1=O | / | .
CC(=O)NC1=C(NC2CCS(=O)(=O)C2)C(=O)c2ccccc2C1=O (stereo not drawn) | . | .
COc1ccc(Nc2ccccc2N)cc1 | / | .
O=S(=O)(NNc1ccc(Cl)nn1)c1ccc(F)cc1 | . | .
CC(C)N(C(=O)COc1ccc(Br)cc1Cl)C(C)C | 52 | .
COC1=C(N)C(=O)c2nc(-c3nc(C(=O)O)c(C)c(-c4ccc(OC)c(OC)c4O)c3N)ccc2C1=O | 101 | /
COc1ccc(N2CSC3=C(C#N)C(c4ccc(OC)c(OC)c4)CC(=O)N3C2)c(OC)c1 (stereo not drawn) | 60 | /
COc1ccccc1-c1c(C)nn2c(N3CCN(c4ccccc4OC)CC3)cc(C)nc12 | . | .
COCCCNC(=O)C1CCCN(C(=O)Nc2ccc(OC)cc2)C1 (stereo not drawn) | 53 | /
CN(C)c1ccc(-c2noc(C3CCN(S(=O)(=O)c4cccc(Cl)c4)CC3)n2)cc1 | . | .
CCCCNS(=O)(=O)c1ccc(NC(=O)Cc2ccccc2[N+](=O)[O-])cc1 | / | .
CCc1ccc(S(=O)(=O)/N=C2/C=C(Sc3ncn[nH]3)C(=O)c3ccccc32)cc1 | 93 | .
c1cc(C2CCN(Cc3nc(-c4ccc5c(c4)OCO5)no3)CC2)ccn1 | / | .
SMILES | YopH PTP inh | Mtb RmlCD inh
CCOc1ccc(NC(=S)Nc2ccc3nsnc3c2)cc1 | 84 | .
O=C(NCCCn1ccnc1)c1cc(-c2cccc(O)c2)on1 | / | .
CC(=O)[C@@H]1[C@@H]2C(=O)N(c3ccc(F)c(Cl)c3)C(=O)[C@@H]2C2c3ccccc3C=CN21 (stereo partly drawn) | 71 | /
CNC(=S)N/N=C/c1cc(Br)cc(Br)c1O | . | .
COc1ccc(-c2nc(C#N)c(N3CCC(C(N)=O)CC3)o2)cc1 | 90 | .
Cc1ccc(NC(=S)N/N=C/c2ccc([N+](=O)[O-])s2)cc1 | . | .
CC(=O)Nc1ccccc1OCC(=O)NCCc1ccc(Cl)cc1Cl | . | .
CC(=O)[C@H]1[C@@H]2C(=O)N(c3cccc(Cl)c3)C(=O)[C@@H]2[C@H]2c3ccccc3C=CN21 | 67 | .
CCCCn1c(N)c(Sc2ccccc2)c(=O)[nH]c1=O | . | .
N#Cc1ccc(Cl)cc1NC(=O)CSc1nc2nc(-c3cccs3)cc(C(F)(F)F)c2c(=O)[nH]1 | / | .
Cc1ccc(NC(=O)NC(=O)CSc2nnc(-c3ccc(Cl)cc3Cl)n2N)c(C)c1 | . | .
CC(=O)Nc1ccc(S(C)(=O)=O)c(C)c1 | . | .
Cn1cccc1/C=N\NC(=O)Cc1ccc(Br)c2ccccc12 | / | .
CC(=O)C(C(C)=O)C1(O)C(=O)c2ccccc2C1=O | 98 | .
Cc1cccc(NC(=O)Cn2cnc3c(oc4nc5c(cc43)COC(C)(C)C5)c2=O)c1 | . | ?
O=C(CSc1ncccn1)NCc1ccccc1 | . | .
COc1ccc(-n2nc3ccccc3n2)cc1 | 50 | .
CCCCCCCC1=CC2=CC(=O)C(C)(OC(C)=O)C(=O)C2=CN1CCc1ccccc1 (stereo not drawn) | 50 | /
CCOC(=O)/C(C)=N/NC(=O)c1ccc([N+](=O)[O-])cc1 | / | .
NC(=O)CSc1nc2c(sc3ccccc32)c(=O)n1CCCC(=O)NCC1CCCO1 (stereo not drawn) | / | .
O=C1Cc2ccccc2C(=O)N1CCc1ccccc1 | 100 | .
CC(=C/C(=O)O)/C=C/c1ccc([N+](=O)[O-])cc1 | . | .
